HP1b chromo inh: HTS for Inhibitors of HP1-beta Chromodomain Interactions with Methylated Histone Tails; hit rate 0.56% among 390,000; AlphaScreen HP1-beta / biotin-H3K9me3 peptide binding; Potency, µM (highest dose often 114 µM), usual class: inhibitors; Chromobox protein homolog 1 (Homo sapiens), P83916; AID 540317, 2011; further: nearly all actives have a fitted effect of over 70% in size
Target sequence (P83916 whole entry, looked up): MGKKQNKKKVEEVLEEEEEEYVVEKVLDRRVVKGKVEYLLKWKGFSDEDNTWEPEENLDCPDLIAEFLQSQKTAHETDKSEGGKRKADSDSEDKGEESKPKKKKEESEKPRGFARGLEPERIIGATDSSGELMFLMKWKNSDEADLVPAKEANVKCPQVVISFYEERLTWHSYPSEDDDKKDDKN
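AlphaScreen: HP1-beta (50 nM) preformed 30 min with biotin-H3(1-18)K9me3 peptide (50 nM) in PBS pH 7.4, 0.01% Tween-20. Compound added for 30 min at RT, then streptavidin donor/nickel chelate acceptor beads (10 ug/mL) for 30 min.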
BAZ2B block: qHTS Assay for Inhibitors of BAZ2B; Potency, µM (top dose mostly 114 µM), hits mostly inhibitors; Bromodomain adjacent to zinc finger domain protein 2B (Homo sapiens), Q9UIF8; AID 504333, 2011; AlphaScreen BAZ2B-H3K14Ac peptide displacement; hit rate 4.4% among 360,000; further: nearly all actives have a fitted effect of over 60% in size
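AlphaScreen displacement: compounds (up to 110uM) incubated 30 min at room temperature with a preformed 50 nM BAZ2B/50 nM biotinylated H3K14Ac peptide complex in PBS pH 7.4 with Tween-20. Donor and acceptor beads at 10 ug/mL final added, 20 min light-protected before reading.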
PLK1 PBD inh: qHTS for Inhibitors of PLK1-PDB (polo-like kinase 1 - polo-box domain): Primary Screen | Serine/threonine-protein kinase PLK1 (Homo sapiens), P53350 | Plk1 PBD binding of FITC phosphopeptide, fluorescence polarization | Potency, µM, usual class: inhibitors | hit rate 2.8% among 360,000 | AID 720504, 2013; further: series mostly up to about 57 µM; nearly all actives have a fitted effect of over 65% in size
JMJD2A Tudor: qHTS Assay for Inhibitors of JMJD2A-Tudor Domain | hit rate 4.4% among 390,000 | AlphaScreen JMJD2A-Tudor / H3K4me3 peptide binding | Potency, µM (highest dose often 114 µM), hits mostly inhibitors | Lysine-specific demethylase 4A (Homo sapiens), O75164; further: nearly all actives have a fitted effect of over 50% in size
G9a block: qHTS Assay for Inhibitors of Histone Lysine Methyltransferase G9a | Potency, µM (series often up to 102 µM), most hits filed as inhibitors | hit rate 8.8% among 350,000 | G9a H3K9 monomethylation, AlphaScreen, 2 h; further: nearly all actives have a fitted effect of over 75% in size
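Readings reflect AlphaScreen signal from monomethyl-H3K9 antibody detection. HMT at 20 nM; substrate b-H3K9 500 nM; cofactor SAM 20 uM; 2 h RT reaction; compounds tested as titrations in qHTS with 15 min preincubation.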
PI5P4Ka inh: qHTS for Inhibitors of phosphatidylinositol 5-phosphate 4-kinase (PI5P4K) | PI5P4Kalpha enzyme, ADP-Glo luminescence, 60 min; stronger effect = lower value | hit rate 1.2% among 330,000 | AID 652105, 2013 | max response, % | Phosphatidylinositol 5-phosphate 4-kinase type-2 alpha (Homo sapiens), P48426; active means max response of -50% or lower; inconclusive means between -30% and -50%; inactive means -30% or higher; further: value at the top dose of about 77 µM
Target sequence (P48426 whole entry, looked up): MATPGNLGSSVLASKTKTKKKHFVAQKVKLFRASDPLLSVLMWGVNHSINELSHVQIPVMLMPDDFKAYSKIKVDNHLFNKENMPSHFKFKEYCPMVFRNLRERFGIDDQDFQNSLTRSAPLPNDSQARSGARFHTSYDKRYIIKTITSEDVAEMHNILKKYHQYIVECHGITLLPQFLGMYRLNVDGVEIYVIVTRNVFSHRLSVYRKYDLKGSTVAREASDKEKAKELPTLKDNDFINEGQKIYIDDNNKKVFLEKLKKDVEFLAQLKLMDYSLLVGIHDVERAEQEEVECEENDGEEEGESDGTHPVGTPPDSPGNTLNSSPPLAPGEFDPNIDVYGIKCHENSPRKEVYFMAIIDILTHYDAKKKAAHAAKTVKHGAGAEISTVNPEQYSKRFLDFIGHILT
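Single end-point luminescence (ADP-Glo) quantified ADP from PI5P4Kalpha turnover; ATP 5 microM final, 1 h at RT, 0.1% CHAPS and 0.28 mM EGTA in HEPES pH 7.4.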
A number is an active result; – = inactive; ? = inconclusive; · = no result shown; ! = not confirmed by another sample; [ ] = dose if it differs, or a comment. The list is not random: actives were taken first. Their share in the collection is about 12%. Unless noted, the call rests on the fitted dose curve; in most records, active means well fitted curve in the direction sought with a large enough effect; inconclusive means small, poorly fitted or top-dose-only effect, or another doubt; inactive means no such curve, though single readings can be large; an effect the other way counts as inactive or inconclusive.

SMILES	HP1b chromo inh	BAZ2B block	PLK1 PBD inh	JMJD2A Tudor	G9a block	PI5P4Ka inh
CCn1nc(NS(=O)(=O)c2ccccc2[N+](=O)[O-])c2cc3cccc(C)c3nc21	–	?	?	?	?	–
CCc1ccc(C2/C=C\CNC(c3ccccc3)C(=O)N2Cc2ccc(C)cc2)cc1 (stereo not given)	–	·	·	–	·	·
CC1(C)C2CCC1(C)C(OC(=O)CNc1ccccc1)C2 (stereo not given)	–	–	19µM	–[11.4 µM]	–[12.7 µM]	–
Cc1cc(C)cc(OCC(=O)N(C)CC(=O)Nc2ccc(N3CCOCC3)cc2)c1	–	–	–	–	35µM	–
CCCCC(CC)CN1C(=O)/C(=C/c2ccncc2)SC1=S (stereo not given)	?	?	–	28.2µM	·	–
O=C(CSc1ncn[nH]1)c1ccc(OC(F)F)cc1	–	–	–	–	25µM	–
O=C(COc1coc(CN2CCc3ccccc3C2)cc1=O)N1CCOCC1	–	–	–	–	45µM	–
CNCC(O)COc1ccccc1 (stereo not given)	–	–	–	–	–	·
CCc1cc(C(=O)N/N=C/c2ccc(O)cc2O)c2ccccc2n1	–	45µM	–	79µM	–	–
COc1ccc2c(c1)C(c1cc(OC)c(OC)c(OC)c1)CC(=O)O2 (stereo not given)	·	·	·	·	–	·
CC1Cc2cc(/C(O)=C3/C(=O)C(=O)N(CCN4CCOCC4)C3c3cccc(Cl)c3)ccc2O1 (stereo not given)	–	–	–	–	–[12.7 µM]	–
COC(=O)c1sc(-c2ccc(Cl)cc2)cc1NC(=O)COCC(=O)O	–	?	–	–	56.2µM	–
Cc1ccccc1NC(=O)CSc1nc(N2CCCCC2)nc(N2CCCCC2)n1	–	–	–	–	–[12.7 µM]	·
OC(COCc1cccs1)CN1CCN(c2ccccc2Cl)CC1 (stereo not given)	–	–	–	–	–	–
CC1=CC(=O)c2ccccc2C1=O	–	?	–	–	8.91µM	–
COc1ccc(-c2n[nH]c(=S)n2/N=C/C=C\c2ccccc2OC)cc1	–	–	–	89.1µM	?	–
COc1ccccc1Cn1ccn(Cc2c(F)cccc2Cl)c(=O)c1=O	–	–	·	–	–	·
Cc1cccc(C(=O)Nc2cc3c(cc2C)n(C)c(=O)n3C)c1	–	?	·	–	–	·
Cc1ccc(C(=O)NCC(=O)OCC(=O)NC(C)C2CC3CCC2C3)cc1 (stereo not given)	–	–	–	–	28µM	–
Cc1cc(=O)[nH]c(N=N/C(=N/Nc2ccccc2C)c2ccccc2)n1	?	?	–	?	28.2µM	–
Cc1c(C(=O)N2CCN(c3ccc(C(F)(F)F)cn3)CC2)oc2ccccc12	–	–	30µM	–[11.4 µM]	–	–
Cc1ccc(C(=O)Nc2ccc(C(=O)N/N=C/c3ccccn3)cc2)cc1	–	–	–	–	–	–
CC[C@H]1C(c2cccc(Cl)c2)=NN(c2ccccc2)[C@@H]1CO	·	·	·	·	–	·
C=CCn1c(SCCC)nc2ccccc2c1=O	–	·	·	–	·	·
CCC1CCc2c(sc(NC(=O)CSc3nc(-c4ccco4)cc(C(F)(F)F)n3)c2C#N)C1 (stereo not given)	–	–	23.8µM	–	–	·
SMILES	HP1b chromo inh	BAZ2B block	PLK1 PBD inh	JMJD2A Tudor	G9a block	PI5P4Ka inh
COc1ccccc1NC(=S)NNC(=O)c1ccccc1Br	–	–	–	–	35µM	–
C[n+]1cc2c3c(ccc2c2ccc4cc5c(cc4c21)OCO5)OCO3	–	·	·	89µM	1.9µM	·
S=c1[nH]nc(COc2ccccc2)n1/N=C/c1cccc(Cl)c1Cl	–	–	?	?	?	–
COC(=O)C1=C(C)N(C)C(=O)/C1=C\c1cccs1	?	?	–	?	?	·
O=C(O)CC(NC(=O)C12CC3CC(CC(C3)C1)C2)c1ccc(OC2CCCC2)cc1 (stereo not given)	–	·	–	–	?	–
CCN1/C(=C2/SC(=S)N(NC(C)=O)C2=O)Sc2ccccc21	–	–	–	–	·	–
Cc1n[nH]c(=S)n(/N=C/c2cccs2)c1=O	–	–	–	25µM	–	–
Cc1ccc(NC(=S)Nc2cccc(S(=O)(=O)Nc3c(C)n(C)n(-c4ccccc4)c3=O)c2)cc1	–	–	?	–	45µM	–
CCOC(=O)c1ccc(NC(=O)c2c(Cl)cc(C)nc2C)cc1	–	–	–	–	50µM	–
O=C1CCc2cc(S(=O)(=O)Nc3ccc(Cl)c(Cl)c3)ccc2N1	·	·	·	–	·	·
Cn1cnc(C(=O)N2CCN(c3ccccc3)CC2)c1C(=O)N1CCN(c2ccccc2)CC1	–	56µM	?	28µM	–[2.33 µM]	–
COc1cc2c(c(OC)c1O)C(=O)CO2	–	–	–	–	–	–
Cc1ccc(NC(=S)NC(=O)C2CCC2)cc1C	–	–	–	–	–	–
COc1ccc(CNc2ccc(N3CCOCC3)cc2)cc1	–	–	–	?	·	–
CN(C(=O)CSc1nc(-c2ccccc2)cn1N)C(c1ccccc1)c1ccccc1	–	44.7µM	–	?	17.8µM	·
CSc1nnc(N2C(=O)C(O)=C(C(=O)c3ccco3)C2c2ccc(F)cc2)s1 (stereo not given)	–	?	–	–	22µM	–
COc1ccccc1-c1noc(-c2ccc(NCCc3ccccc3)c([N+](=O)[O-])c2)n1	–	–	·	–	?	·
Cc1ccc2[nH]c(=O)c(NC(N)=S)nc2c1	–	–	–	–	?	·
O=C(O)Cc1ccc(NC(=O)c2ccc3c(c2)C(=O)N(Cc2ccccc2)C3=O)cc1	·	·	–	·	·	–
COc1ccccc1C1CCN(Cc2ccc(C)cc2)CC1	–	–	–	–	–	–
CCOC(=O)C(Cc1ccccc1)NC(=O)CCc1nnc2ccc(N3CCCCC3)nn12 (stereo not given)	–	–	–	–	–	–
O=C(COC(=O)c1ccc[nH]c1=O)Nc1ccc(S(=O)(=O)N2CCCC2)cc1	–	–	–	?	–[12.7 µM]	–
N[C@@H](Cc1ccc(F)cc1)C(=O)O	–	·	–	–	10µM!	–
O=c1n(Cc2ccccc2)nc2n1-c1cc(Cl)ccc1OC2	–	–	·	–	–	·
CC1(CCc2ccccc2)NC(=O)N(CC(=O)N2CCCCCC2)C1=O (stereo not given)	–	–	–	–	–	–
SMILES	HP1b chromo inh	BAZ2B block	PLK1 PBD inh	JMJD2A Tudor	G9a block	PI5P4Ka inh
COC1(NS(=O)(=O)c2ccc(Br)cc2)C(C)=CC(=O)C=C1C	?	–	6.7µM	–	?	–
COC(=O)c1ccc(NC(=O)c2cc(S(=O)(=O)N3CCc4ccccc43)cn2C)cc1	–	–	·	–	–	·
CCOC(=O)c1ccccc1NC(=O)CSc1cn(CC(=O)N2CCCCCC2)c2ccccc12	?	–	·	–	–	·
COC(=O)c1ccccc1OCCCCN1CC(C)OC(C)C1 (stereo not given)	?	35µM	–	1.8µM	3.5µM	–
Cc1cc(C)cc(NC(=O)c2ccc3oc(=O)c(S(=O)(=O)c4ccc(F)cc4)cc3c2)c1	–	–	·	–	–	·
CN(C)C(=C(C#N)C#N)N1CCN(c2ccc(Cl)c(Cl)c2)CC1	–	–	–	–	–	–
COc1ccc(-c2n[nH]c(=S)n2Cc2ccccc2)cc1OC	?	–	–	10µM	·	–
Cc1ccc(S(=O)(=O)NCCSc2nnnn2-c2ccc(Cl)c(C(=O)O)c2)cc1	–	–	·	–	–	·

Compound activity from PubChem BioAssay.
